Pf growth 96h = inhibits malaria parasite growth, 96 h. P. falciparum luciferase reporter growth, 96 h. hit rate 6.9% among 320,000. Potency, µM (highest dose often 28.7 µM), for inactives: at the highest dose activity change, negative = inhibition, actives largely listed as inhibitors; note: % is set by controls: 0 for no effect and ±100 for the full control effect
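Cell-based qHTS: luciferase-tagged P. falciparum in erythrocytes (2% hematocrit, 0.05% parasitemia final) incubated with compounds for 96 hours, 37 C, 5% CO2; luciferase detection reagent then added and luminescence measured.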
Pf growth 48h = inhibits P. falciparum growth in the first generation, 48 h. Potency, µM (series often up to 28.7 µM), for the others: at the top dose activity change, negative = inhibition, usual class: inhibitors. P. falciparum luciferase growth in erythrocytes, 48 h. hit rate 5.9% among 310,000; note: % is set by controls: 0 for no effect and ±100 for the full control effect
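Luminescence readout; reporter = integrated firefly luciferase in P. falciparum. RBC culture at 2% hematocrit, 0.1% parasitemia final, 37 C/5% CO2; decreased signal taken as growth inhibition.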
Sm TGR inh = S. mansoni TGR enzyme inhibition | purified TGR, DTNB reduction, TNB absorbance 405 nm | hit rate 3% among 360,000 | Potency, µM (doses to about 114 µM), for inactives: top-dose activity change, negative = inhibition, most hits filed as inhibitors; note: % is set by controls: 0 for no effect and ±100 for the full control effect; nearly all actives have a fitted effect of over 60% in size
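Kinetic colorimetric format: TGR-catalysed, NADPH-driven DTNB reduction monitored via TNB absorbance. Enzyme dispensed at 20 nM; compound exposure 15 min at room temperature before reaction start.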
NS1 inh = blocks influenza NS1 protein function; Potency, µM (doses to about 46.1 µM), for the others: at the top dose activity, positive = more growth; hit rate 0.4% among 270,000; AID 2326; calls by dose curve; note: actives are rising curves; nearly all actives have a fitted effect of over 50% in size
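S. cerevisiae expressing influenza A NS1, grown in glucose, washed, then diluted 1:100 into pH 6.0 -URA galactose medium with 23 nl compound. Growth recovery read as OD600; NS1-free strain serves as control.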
AMA1-RON2 inh = AMA1-RON2 (P. falciparum) interaction inhibition; AlphaScreen AMA1-biotinylated RON2 peptide binding; Potency, µM (series often up to 58.2 µM), for inactives: at the highest dose activity change, negative = inhibition, actives largely listed as inhibitors; hit rate 0.2% among 360,000;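 note: 0% = vehicle wells and -100% = peptide control; nearly all actives have a fitted effect of over 45% in size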
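AMA1 (3D7) with his tag at 25 nM final met compounds first, then biotinylated RON2 peptide at 25 nM; detection used donor plus acceptor beads, 10 µg/mL apiece, read by AlphaScreen after 30 min at room temperature.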
* = called active by the depositor; i = inactive; ? = inconclusive; . = not tested or not shown; [ ] = remark or other dose. Most compounds without a hit are left out; they make up all but 11% or so of the library. Unless noted, calls come from the whole dose curve; as a rule, active = well fitted curve in the direction sought with a large enough effect; inconclusive = small, poorly fitted or top-dose-only effect, or another doubt; inactive = no such curve, though single readings can be large; an effect the other way counts as inactive or inconclusive. Potency is the fitted concentration of half-maximal effect.

SMILES	Pf growth 96h	Pf growth 48h	Sm TGR inh	NS1 inh	AMA1-RON2 inh
COc1ccc(N2CCN(C(=O)c3ccc4c(c3)N(Cc3ccc(F)cc3)C(=O)c3ccccc3S4=O)CC2)cc1 (stereo not given)	.	.	5%	.	.
Cn1c(C(=O)O)c(C=O)c2ccccc21	10µM*	5%	21%	.	6%
CC(c1ncncc1F)[C@](O)(Cn1cncn1)c1ccc(F)cc1F (stereo not given in full)	?	-11%	.	.	.
CN1CCN(c2ccc(NC(=O)c3ccc(-c4ccc(Cl)cc4)o3)cc2)CC1	?	2.9µM*	1%	-2%	?
O=C(NCC(=O)N(c1cccnc1)C(C(=O)NC1CCCC1)c1cccs1)c1cccs1 (stereo not given)	12µM*	-2%	0%[57.1 µM]	2%	6%
NC(=S)N/N=C/c1ccc(-n2nncc2-c2ccc(Cl)cc2)cc1	?	0%	6%	6%	60%
CCN(CC)C(=O)Oc1cc(COC)nc(-c2ccccc2)n1	?	10µM*	31%	-11%	5%
NC(=O)c1ccc(NC(=O)COC(=O)CCC(=O)c2ccc(Cl)cc2)cc1	22%	23%	50µM*	.	-4%
COc1cccc(CC(=O)NC2CCCN(Cc3ccc(Cl)cc3)C2)c1 (stereo not given)	-24%	-15%	6%	18%	-1%
Cc1[nH]c2ccccc2c1C(C[N+](=O)[O-])c1cccs1 (stereo not given)	?	?	-1%	.	-9%
O=C(O)CCC(=O)N1CCc2cc(S(=O)(=O)NCc3ccc(Cl)cc3)ccc21	12µM*	10%	-12%	1%	7%
O=C(C1=C[C@@H](C2CCCCC2)C[C@@H](OCCCCO)O1)N1CCN(Cc2ccc3c(c2)OCO3)CC1	6.6µM*	?	-1%	-9%	-15%
O=[N+]([O-])c1c(NCCO)cc(N2CCC3(CC2)OCCO3)c2nonc12	?	-9%	-3%	5%	-7%
Oc1c(/C=N/c2ncn[nH]2)ccc2ccccc12	6%	26%	32µM*	-78%	33%
CC(=O)NCCC(=O)N(Cc1ccccc1)c1nc2c(C)cccc2s1	?	7.4µM*	3%	-62%	-7%
CC(OC(=O)c1c[nH]c2ccccc12)C(=O)N1CCCC1 (stereo not given)	8%	?	0%	.	-5%
O=CC1=C(N2CCOCC2)/C(=C\c2ccccc2)CC1	41%	22%	25µM*	.	-17%
Cc1nn(C)c2c1c(-c1ccccc1)cc(=O)n2C(C)C(=O)NCc1ccc(F)cc1 (stereo not given)	.	.	6%	.	.
NC(=O)NN=C1C2CCCC1C(c1ccccc1)NC2c1ccccc1 (stereo not given)	?	?	30%	-48%	-21%
Cc1cc(=O)[nH]c(N/N=C/C2=C(N3CCOCC3)C(=C\c3ccc(Cl)cc3)/CC2)n1	?	?	25µM*	9%	-7%[2.32 µM]
Cn1c(-c2ccccc2)c(C=O)c2ccccc21	?	0%	-9%	-9%	-1%
CC/C=C\C/C=C\C/C=C\C/C=C\C/C=C\CCCC(=O)O	-23%	2%	.	.	.
Cc1ccccc1Cn1cc(CCC(=O)NCc2cccc(Br)c2)c2ccccc21	.	.	-7%	.	.
CN(Cc1cnn(C)c1)C(=O)C1CCC(=O)N(Cc2ccc(Cl)cc2)C1 (stereo not given)	-18%	5%	0%	5%	6%
O=C1NC(Cc2ccccc2)c2nc3ccc(F)cc3c(=O)n2-c2ncccc21 (stereo not given)	.	.	.	.	13%
SMILES	Pf growth 96h	Pf growth 48h	Sm TGR inh	NS1 inh	AMA1-RON2 inh
CN(C)/C=C1\C(=O)ON=C1c1ccccc1	3%	2%	69%	.	4%
CC(C)NC(=O)NC(=O)COC(=O)c1ncc(Cl)c(Cl)c1Cl	-1%	-1%	-2%	.	0%
CCC1Oc2ccc(C)cc2N(CC(=O)N2CCN(c3ccccc3OC)CC2)C1=O (stereo not given)	.	.	-8%	.	.
Cc1cc2oc(=O)cc(CN3CCCC3)c2cc1Cl	.	.	.	.	8%
COc1ccccc1NS(=O)(=O)c1cc(NC(=O)c2ccco2)ccc1N1CCOCC1	10µM*	?	-8%	.	-4%
Cc1c(S(=O)(=O)c2cccc(Cl)c2)nnn1-c1cccc(C(F)(F)F)c1	.	.	-1%	.	.
COc1ccc(-c2c3c(=O)n(C)c(=O)n(C)c3cn2-c2ccccc2)cc1	?	?	-16%	0%	2%
CC(=O)Nc1cccc(NC(=O)CS(=O)(=O)c2cn(CC(=O)N3CCCC3)c3ccccc23)c1	-28%	-16%	?	14%	10%
CC(C)NC(=O)Cn1ccc2cc(S(=O)(=O)N3CCCCCC3)ccc21	.	.	4%	.	.
O=C(O)Cn1cc(C(=S)N2CCCCC2)c2ccccc21	8.3µM*	-1%	0%	.	-1%
O=C(Cn1c(=O)n2nc(-c3cccc(F)c3)nc2c2ccccc21)N1CCN(c2ccc(F)cc2)CC1	.	.	16%	.	.
COc1ccc(OCCCC(=O)OCC(=O)NNC(=O)c2ccc([N+](=O)[O-])cc2)cc1	35%	40%	2%	.	85%
O=C(CSC1=Nc2ccccc2N=C(c2ccc(F)cc2)C1)NCc1ccccc1Cl	.	.	11%	.	.
O=C(CCN1CCN(C(=O)c2ccccc2)CC1)c1ccc(Br)cc1	?	?	0.32µM*	7%	5%
Cc1ccc(S(=O)(=O)/N=C2/C=C(C3C(=O)CC(C)(C)CC3=O)C(=O)c3ccccc32)cc1	.	?	14µM*	-12%	-14%
CCOc1cc(C(=O)Nc2nnc(CC)s2)ccc1OCC(=O)N1CCOCC1	?	0.26µM*	0%	5%	9%
Cc1ccccc1C(=O)NCC(=O)OC(C)C(=O)NC(C)CCc1ccccc1 (stereo not given)	12µM*	?	2%	.	-2%
Cc1nn(Cc2ccccc2Cl)c(Cl)c1C(=O)O	17%	-23%	8%	.	0%
O=C(NCCOc1ccccc1)C1CCC(=O)N(CCCN2CCCC2=O)C1 (stereo not given)	-33%	1%	1%	3%	-12%
O=C(N[C@H]1CP(=O)(Oc2ccccc2)O[C@H](COCc2ccccc2)[C@H]1O)C(Cl)(Cl)Cl (stereo not given in full)	12µM*	?	4%	2%	-2%
O=C(NCC(=O)N(c1ccccc1)C(C(=O)NC1CCCC1)c1cccnc1)c1cccs1 (stereo not given)	14%	-13%	?	8%	-5%
CCN(Cc1ccccc1)C(=O)c1ccc(CS(=O)c2ccccc2C)o1 (stereo not given)	-1%	-22%	14µM*	4%	-3%
CSc1c(CC(=O)Nc2ccccc2C(F)(F)F)n(Cc2ccccc2)c2ccccc12	9.3µM*	?	7%	2%	7%[2.32 µM]
Cc1ccccc1S(=O)(=O)NC1OC(=O)C(Oc2ccccc2)=C1Br (stereo not given)	96%	0%	8.9µM*	1%	9%
O=C(NC1CCCN(Cc2ccc(Cl)cc2)C1)c1c(F)cccc1F (stereo not given)	?	43%	-12%	6%	9%
CC1(c2nnc(Cc3ccccc3)o2)CC(c2ccc(Br)cc2)=NO1 (stereo not given)	.	.	.	.	37%
Cc1ccc(/C=C/C(=O)O)cc1S(=O)(=O)N(CCO)CCO	9.3µM*	-12%	22µM*	28%	14%

Source: PubChem BioAssay (National Center for Advancing Translational Sciences (NCATS))
